Results on 4 compounds are retold here after PubChem BioAssay (EPA / NIEHS).

The source made the active and inactive calls. How the source made its calls: active means hit-call score of the fitted dose curve at least 0.9, where 1 is the maximum; inactive means score below 0.9.

Details in all cases: mRNA level, 48 h; actives raise or lower the signal
Read-out in experiment [1]: Glutamate-cysteine ligase catalytic (GCLC), GCLC (gene 2729)
Kind of experiment: LTEA_HepaRG_GCLC: Life Technologies and Expression Analysis (LTEA) Assay for Glutamate-cysteine ligase catalytic (GCLC) using HepaRG (AID 2283498). The procedure, abridged:
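Read-out is GCLC transcript level by Fluidigm-based TaqMan qRT-PCR, normalized to three housekeeping genes and fitted in both directions relative to 0.5% DMSO. Human HepaRG cells received chemicals for 48 h, up to 100 uM.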

Read-out in experiment [2]: growth arrest and DNA damage 45 (GADD45G), GADD45G (gene 10912)
Kind of experiment: LTEA_HepaRG_GADD45G: Life Technologies and Expression Analysis (LTEA) Assay for growth arrest and DNA damage 45 (GADD45G) using HepaRG (AID 2283499). The procedure, abridged: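 GADD45G transcript level by qRT-PCR (housekeeping-normalized: ACTB, GAPDH, POLR2A) after 48 h chemical treatment of a single HepaRG lot in serum-free induction medium; eight-point half-log series up to 100 uM in 0.5% DMSO, duplicates, up- or down-regulation scored.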

Read-out in experiment [3]: Glutamate-cysteine ligase regulatory (GCLM), GCLM (gene 2730)
Nature of the experiment: LTEA_HepaRG_GCLM: Life Technologies and Expression Analysis (LTEA) Assay for Glutamate-cysteine ligase regulatory (GCLM) using HepaRG (AID 2283500). The method, boiled down:
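Differentiated HepaRG cells exposed 48 h in serum-free induction medium to eight half-log concentrations up to 100 uM (0.5% DMSO). GCLM mRNA by TaqMan qRT-PCR, normalized to ACTB, GAPDH and POLR2A; bidirectional fit versus DMSO.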

Read-out in experiment [4]: Glutathione S-transferase M3 (GSTM3), GSTM3 (gene 2947)
Kind of experiment: LTEA_HepaRG_GSTM3: Life Technologies and Expression Analysis (LTEA) Assay for Glutathione S-transferase M3 (GSTM3) using HepaRG (AID 2283501). The procedure, abridged: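 GSTM3 transcript levels came from Fluidigm TaqMan qRT-PCR normalized to three housekeeping genes, fitted in both directions against DMSO. HepaRG cultures received chemicals for 48 h in serum-free induction medium (0.5% DMSO), 8 half-log concentrations up to 100 uM, duplicate.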

Read-out in experiment [5]: Heat shock 70 kDa protein 1 (HSPA1A), gene 3303
Kind of experiment: LTEA_HepaRG_HSPA1A: Life Technologies and Expression Analysis (LTEA) Assay for Heat shock 70 kDa protein 1 (HSPA1A) using HepaRG (AID 2283502). The method, boiled down: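 Human HepaRG cells in serum-free induction medium were exposed in duplicate for 48 h to 8 half-log concentrations, highest 100 uM, in 0.5% DMSO. HSPA1A mRNA read by TaqMan qRT-PCR, normalized to ACTB, GAPDH, POLR2A, fitted bidirectionally against DMSO.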

Read-out in experiment [6]: Hypoxia-inducible factor 1-alpha (Homo sapiens) (UniProt Q16665)
Kind of experiment: LTEA_HepaRG_HIF1A: Life Technologies and Expression Analysis (LTEA) Assay for Hypoxia-inducible factor 1 (HIF1A) Trancription factor using HepaRG (AID 2283503). The procedure, abridged: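 Differentiated HepaRG cells in serum-free induction medium exposed 48 h, in duplicate, to 8-point half-log series from 100 uM in 0.5% DMSO. HIF1A mRNA measured by TaqMan qRT-PCR, normalized to ACTB/GAPDH/POLR2A, fitted bidirectionally versus DMSO.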

Read-out in experiment [7]: 3-Hydroxy-3-Methylglutaryl-CoA Synthase 2 (HMGCS2), HMGCS2 (gene 3158)
Kind of experiment: LTEA_HepaRG_HMGCS2: Life Technologies and Expression Analysis (LTEA) Assay for 3-Hydroxy-3-Methylglutaryl-CoA Synthase 2 (HMGCS2) using HepaRG (AID 2283504). The procedure, abridged: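 Readout is HMGCS2 transcript by qRT-PCR, housekeeping-normalised (ACTB/GAPDH/POLR2A) and fitted bidirectionally against 0.5% DMSO. Differentiated HepaRG cells received chemicals 48 h, duplicate wells, eight half-log concentrations topping at 100 uM.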

Read-out in experiment [8]: HGF (gene 3082)
Nature of the experiment: LTEA_HepaRG_HGF: Life Technologies and Expression Analysis (LTEA) Assay for Hepatocyte Growth Facto (HGF) using HepaRG (AID 2283505). The method, boiled down: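 HGF transcript was quantified by TaqMan qRT-PCR against three housekeeping genes after 48 h treatment of HepaRG cells. Exposure ran in duplicate over eight half-log steps topping at 100 uM in 0.5% DMSO vehicle.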

Read-out in experiment [9]: Insulin Like Growth Factor 1 (IGF1), IGF1 (gene 3479)
Nature of the experiment: LTEA_HepaRG_IGF1: Life Technologies and Expression Analysis (LTEA) Assay for Insulin Like Growth Factor 1 (IGF1) using HepaRG (AID 2283506). The method, boiled down:
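Differentiated HepaRG cells in serum-free induction medium, exposed 48 h in duplicate to 8 half-log concentrations up to 100 uM in 0.5% DMSO. IGF1 mRNA by Fluidigm qRT-PCR, normalised to ACTB, GAPDH and POLR2A.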

Read-out in experiment [10]: Intercellular Adhesion Molecule 1 (ICAM1), ICAM1 (gene 3383)
Nature of the experiment: LTEA_HepaRG_ICAM1: Life Technologies and Expression Analysis (LTEA) Assay for Intercellular Adhesion Molecule 1 (ICAM1) using HepaRG (AID 2283507). The procedure, abridged: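 ICAM1 transcript levels measured by qRT-PCR, normalized to three housekeeping genes (ACTB, GAPDH, POLR2A), after 48 h chemical exposure of HepaRG cells. Duplicate eight-point half-log series from 100 uM in 0.5% DMSO; gain or loss fitted against vehicle.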

Read-out in experiment [11]: Insulin-like growth factor-binding protein 1 (IGFBP1), IGFBP1 (gene 3484)
Kind of experiment: LTEA_HepaRG_IGFBP1: Life Technologies and Expression Analysis (LTEA) Assay for Insulin-like growth factor-binding protein 1 (IGFBP1) using HepaRG (AID 2283508). The procedure, abridged: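 Read-out is qRT-PCR transcript level normalized to three housekeeping genes, fitted in both directions against 0.5% DMSO. Differentiated HepaRG cells received eight half-log concentrations (top 100 uM) in duplicate for 48 h in serum-free induction medium.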

Read-out in experiment [12]: Interleukin 6 (IL6), IL6 (gene 3569)
Nature of the experiment: LTEA_HepaRG_IL6: Life Technologies and Expression Analysis (LTEA) Assay for Interleukin 6 (IL6) using HepaRG (AID 2283509). The procedure, abridged: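 HepaRG, ~100,000 cells/well, 48 h pre-culture; serum-free induction medium; cmpd 8-pt half-log from 100 uM, 0.5% DMSO, duplicate, 48 h. Lysis in RLT, TaqMan qRT-PCR; gain or loss vs DMSO.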

Read-out in experiment [13]: Potassium channel subfamily K member 1 (KCNK1), KCNK1 (gene 3775)
Nature of the experiment: LTEA_HepaRG_KCNK1: Life Technologies and Expression Analysis (LTEA) Assay for Potassium channel subfamily K member 1 (KCNK1) using HepaRG (AID 2283511). The procedure, abridged:
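Gain or loss of KCNK1 mRNA is the read-out, quantified by qRT-PCR against three housekeeping genes after 48 h chemical treatment of human HepaRG liver cells. Concentrations ran from 100 uM downward in half-log steps, vehicle 0.5% DMSO.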

Read-out in experiment [14]: Keratin 19 (KRT19), KRT19 (gene 3880)
Kind of experiment: LTEA_HepaRG_KRT19: Life Technologies and Expression Analysis (LTEA) Assay for Keratin 19 (KRT19) using HepaRG (AID 2283512). The procedure, abridged: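 KRT19 transcript measured by TaqMan qRT-PCR, referenced to three housekeeping genes, after HepaRG cells received test chemicals for 48 h. Eight half-log concentrations, top 100 uM, 0.5% DMSO vehicle; increases and decreases both fitted.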

Read-out in experiment [15]: JUN Transcription Factor, JUN (gene 3725)
Kind of experiment: LTEA_HepaRG_JUN: Life Technologies and Expression Analysis (LTEA) Assay for JUN Transcription Factor using HepaRG (AID 2283513). The procedure, abridged:
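HepaRG cells, 48 h post-plating, exposed 48 h in serum-free induction medium to 8-point half-log series (top 100 uM, 0.5% DMSO), duplicate; mRNA by qRT-PCR (TaqMan, Fluidigm), normalized to ACTB/GAPDH/POLR2A; bidirectional fit vs DMSO.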

Read-out in experiment [16]: Lipase C (LIPC), LIPC (gene 3990)
Kind of experiment: LTEA_HepaRG_LIPC: Life Technologies and Expression Analysis (LTEA) Assay for Lipase C (LIPC) using HepaRG (AID 2283514). The method, boiled down:
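Read-out is LIPC transcript level by TaqMan qRT-PCR, normalized to three housekeeping genes, after 48 h chemical treatment of human HepaRG liver cells. Curves span eight concentrations topping at 100 uM; activity in either direction scored relative to 0.5% DMSO.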

Read-out in experiment [17]: Lipoprotein lipase (LPL), LPL (gene 4023)
Nature of the experiment: LTEA_HepaRG_LPL: Life Technologies and Expression Analysis (LTEA) Assay for Lipoprotein lipase (LPL) using HepaRG (AID 2283515). The procedure, abridged: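 Read-out is LPL transcript level by qRT-PCR, normalized to three housekeeping genes and fitted bidirectionally against the DMSO control. Human HepaRG cells received chemicals for 48 h at up to 100 uM.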

Read-out in experiment [18]: MicroRNA 122 (MIR122), gene 406906
Nature of the experiment: LTEA_HepaRG_MIR122: Life Technologies and Expression Analysis (LTEA) Assay for MicroRNA 122 (MIR122) using HepaRG (AID 2283516). Further: the transcript read is the microRNA miR-122. The method, boiled down: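 Differentiated human HepaRG cells in serum-free induction medium exposed 48 h to 8 half-log concentrations from 100 uM in 0.5% DMSO, duplicate. MIR122 quantified by Fluidigm TaqMan qRT-PCR, normalised to ACTB, GAPDH, POLR2A; fold change fitted bidirectionally versus DMSO.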

Read-out in experiment [19]: matrix metalloproteinase-10 (MMP10), MMP10 (gene 4319)
Nature of the experiment: LTEA_HepaRG_MMP10: Life Technologies and Expression Analysis (LTEA) Assay for matrix metalloproteinase-10 (MMP10) using HepaRG (AID 2283517). The procedure, abridged: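 Gain or loss of MMP10 mRNA is fitted relative to the 0.5% DMSO vehicle. The human hepatic line HepaRG receives a 48-hour serum-free exposure, in duplicate, with a maximum concentration of 100 uM.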

Read-out in experiment [20]: Interleukin 6 Receptor (IL6R), IL6R (gene 3570)
Kind of experiment: LTEA_HepaRG_IL6R: Life Technologies and Expression Analysis (LTEA) Assay for Interleukin 6 Receptor (IL6R) using HepaRG (AID 2283510). The method, boiled down: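 Differentiated HepaRG cells, plated 48 h, then exposed in duplicate for 48 h in serum-free induction medium to 8 half-log concentrations (top 100 uM, 0.5% DMSO). IL6R mRNA measured by TaqMan qRT-PCR, normalized to ACTB/GAPDH/POLR2A; bidirectional fit vs DMSO.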

Sequence of Hypoxia-inducible factor 1-alpha (Homo sapiens) (Q16665 whole entry, looked up): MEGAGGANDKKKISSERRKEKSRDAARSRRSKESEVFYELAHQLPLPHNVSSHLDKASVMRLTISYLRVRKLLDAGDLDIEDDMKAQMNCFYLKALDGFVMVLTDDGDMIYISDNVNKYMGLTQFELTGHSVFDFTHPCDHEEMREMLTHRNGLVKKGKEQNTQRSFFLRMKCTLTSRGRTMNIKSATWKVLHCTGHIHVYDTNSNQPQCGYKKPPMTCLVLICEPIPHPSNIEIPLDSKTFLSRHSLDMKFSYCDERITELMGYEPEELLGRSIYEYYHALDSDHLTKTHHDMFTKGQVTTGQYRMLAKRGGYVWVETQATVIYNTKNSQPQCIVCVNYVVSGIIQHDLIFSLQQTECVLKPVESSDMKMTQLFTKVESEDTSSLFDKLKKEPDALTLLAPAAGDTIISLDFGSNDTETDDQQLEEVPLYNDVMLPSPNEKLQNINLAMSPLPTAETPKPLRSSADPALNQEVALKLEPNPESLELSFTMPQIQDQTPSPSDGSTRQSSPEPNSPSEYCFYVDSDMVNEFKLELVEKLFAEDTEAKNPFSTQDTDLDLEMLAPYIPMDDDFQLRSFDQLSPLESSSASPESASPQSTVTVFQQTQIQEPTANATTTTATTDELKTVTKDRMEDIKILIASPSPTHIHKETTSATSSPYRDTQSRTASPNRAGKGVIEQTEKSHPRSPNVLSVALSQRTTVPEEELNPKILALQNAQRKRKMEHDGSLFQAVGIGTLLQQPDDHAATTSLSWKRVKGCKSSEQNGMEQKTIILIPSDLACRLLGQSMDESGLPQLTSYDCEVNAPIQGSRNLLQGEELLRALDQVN

`CCCCOC(=O)c1ccccc1`: the compound was called inactive in experiment [1], in experiment [2], in experiment [3], in [4], in experiment [5] and in experiment [6]. Also, the compound was called inactive in experiment [7], in experiment [8], in experiment [9], in experiment [10], in experiment [11] and in [12]. In addition, the compound was called inactive in experiment [13], in experiment [14], in experiment [15], in experiment [16], in experiment [17] and in [18]. For the same compound, in experiment [19], the result was inactive.

For the compound `Nc1ccn([C@@H]2O[C@H](CO)[C@@H](O)[C@@H]2O)c(=O)n1`, the compound was classed as inactive in experiment [1], in experiment [2], in experiment [3], in [4], in [5] and in [6]. Also, the outcome in experiment [7], in experiment [8], in experiment [9], in [10], in experiment [11] and in [12] was inactive. For the same compound, the outcome in experiment [20], in experiment [13], in experiment [15], in experiment [16], in experiment [17] and in experiment [18] was inactive. For the same compound, the result in [19] was inactive.

As to `CCCC(CCC)C(=O)O`, the compound was classed as inactive in [1], in experiment [2], in experiment [3], in experiment [4], in experiment [5] and in [6]. The compound was classed as inactive in experiment [7], in [9], in experiment [10], in [11], in experiment [12] and in experiment [13]. Moreover, the result in experiment [14], in [15], in [16], in experiment [17] and in experiment [18] was inactive.

In the case of `CC(C)c1nnc2ccc(-c3ocnc3-c3cc(F)ccc3F)cn12`, the outcome in experiment [1], in experiment [3], in experiment [4], in experiment [5], in experiment [6] and in [10] was inactive. Moreover, the result in experiment [12], in [13], in experiment [15], in experiment [17] and in experiment [19] was inactive. The AC50 (in general, the concentration giving half of the maximal activity seen) in [2] is 0.0565 µM (active); in [7], 59.1 µM (active); in [9], 66.1 µM (active); in experiment [11] it was 12.8 µM (active); in experiment [14], 18.7 µM (active); in experiment [16], 83.4 µM (active). Moreover, the concentration at half-maximal activity (AC50) in experiment [18] is 50 µM (active).
